Unmarked numbers belong to inactive results. Results filed as inconclusive are left out. A call without a number means that no potency is given here. Activity calls are given as the source filed them. Unless noted, the call rests on the fitted dose curve; in most records, active means well fitted curve in the direction sought with a large enough effect in the repeat runs; inconclusive means weak or mixed curves; inactive means no such curve, though single readings can be large; an effect the other way counts as inactive or inconclusive.
How the values were obtained:
[1] = qHTS assay for small molecule agonists of the p53 signaling pathway (AID 651631; calls by dose curve; further: nearly all actives have a fitted effect of over 15% in size)
Summary of the method: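 Quantitative high-throughput format: 4,000 p53RE-bla HCT-116 cells/well, 5 h pre-incubation, 16 h compound exposure at 37 °C, 2 h room-temperature substrate step, fluorescence intensity measured.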

[2] = qHTS assay for small molecules that induce genotoxicity in human embryonic kidney cells expressing luciferase-tagged ATAD5 (AID 651632); further: nearly all actives have a fitted effect of over 15% in size
Summary of the method: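 A rise in luciferase signal from ATAD5-tagged HEK293T cells marks genetic stress. Cells were exposed to compounds for 16 hr at 37C, 5% CO2, then luciferase was quantified after a 30 min room-temperature incubation with Amplite.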

[3] = qHTS assay for small molecule agonists of the p53 signaling pathway - cell viability (AID 651633; calls by dose curve;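 further: p53RE-bla HCT reporter cells with a stable beta-lactamase p53 reporter; series mostly up to about 83 µM; nearly all actives have a fitted effect of over 30% in size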)
Summary of the method: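 Viability counter-read: CellTiter-Glo luminescence (30 min, room temperature) in the same p53RE-bla plates. These plates had been exposed to compounds for 16 h at 37 C.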

[4] = qHTS assay for small molecules that induce genotoxicity in human embryonic kidney cells expressing luciferase-tagged ATAD5 - cell viability (AID 651634; calls by dose curve; further: nearly all actives have a fitted effect of over 25% in size)
Summary of the method: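 Cytotoxicity counter-readout: after 15.5 hr compound treatment at 37C, live-cell protease activity in ATAD5-luciferase HEK293T cells measured by CellTiter-Fluor fluorescence, 30 min development at 37C.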

[5] = qHTS assay for small molecule disruptors of the mitochondrial membrane potential - cell viability (AID 720634; calls by dose curve;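 further: human HepG2 liver cancer cells; series mostly up to about 83 µM; nearly all actives have a fitted effect of over 20% in size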)
Summary of the method: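 Cytotoxicity was quantified from ATP content by CellTiter-Glo luminescence in the same wells as the MMP dye read-out. HepG2 (2,000 cells/well) were plated overnight and exposed to compounds for 1 hr at 37 C.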

[6] = qHTS assay for small molecule disruptors of the mitochondrial membrane potential (AID 720635); further: potency means the concentration at half of the fitted maximal effect
Summary of the method: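 Mitochondrial membrane potential tracked with Mito-MPS dye, red aggregates (ex 540/em 590 nm) against green monomers (ex 490/em 535 nm). Compound treatment 1 hr at 37C, dye 30 min in HepG2.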

[7] = qHTS assay to test for compound auto fluorescence at 590 nm (red) in HepG2 cells (AID 720674)
Summary of the method: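 Red autofluorescence (Ex/Em 540/590 nm, Rose Bengal sodium equivalents) was measured in HepG2 cells, 2,000 per well in MEM plus 10% FBS, plated overnight at 37 C. Readings were taken 1 hr after adding 23 nL compound or DMSO, at 37 C and 5% CO2.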

[8] = qHTS assay to test for compound auto fluorescence at 535 nm (green) in HepG2 cells (AID 720675)
[9] = qHTS assay to test for compound auto fluorescence at 460 nm (blue) in HEK293 cells (AID 720678)
Summary of the method: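 After cell attachment (4-5 hr, 37C), compounds were pinned onto HEK293 monolayers in 10% dialyzed FBS medium. The blue channel (405/460 nm) was read following overnight culture. Equivalency was calculated against triamterene.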

[10] = qHTS assay to test for compound auto fluorescence at 590 nm (red) in HEK293 cells (AID 720679)
Summary of the method: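 Plates of HEK293 cells (10% dialyzed FBS) are treated with 23 nL compound or DMSO vehicle after a 4-5 hr attachment period, incubated overnight at 37C, and read for red fluorescence at 540/590nm.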

Compound | outcome [1] | outcome [2] | outcome [3] | Potency [4] | outcome [5] | Potency [6] | outcome [7] | outcome [8] | outcome [9] | outcome [10] | fluorescence, relative to Rose Bengal [7] | fluorescence, % of fluorescein control [8] | fluorescence, % of triamterene [9] | fluorescence, % of fluorescent control [10]
Nc1nnnn1-c1ccccc1 | inactive | inactive | inactive | inactive | inactive | inactive | inactive | inactive | inactive | inactive |  |  |  | 
CC(=O)O[Si](C)(OC(C)=O)OC(C)=O | inactive | inactive | inactive | inactive | inactive | 17.7 µM (active) | inactive | inactive | inactive | inactive |  |  |  | 
CC(C)=CCC[C@@](C)(O)[C@H]1CC=C(C)CC1 | inactive | inactive | inactive | inactive | inactive | inactive | inactive | inactive | inactive | inactive |  |  |  | 
CCC(C)C(=O)OCCc1ccccc1 (centres undefined) | inactive | inactive | inactive | inactive | inactive | inactive | inactive | inactive | inactive | inactive |  |  |  | 
CC1(C)Oc2ccc(C#N)cc2[C@@H](N2CCCC2=O)[C@@H]1O | inactive | inactive | inactive | inactive | inactive | inactive | inactive | inactive | inactive | inactive |  |  |  | 
c1ccc(-c2nn[nH]n2)cc1 | inactive | inactive | inactive | inactive | inactive | inactive | inactive | inactive | inactive | inactive |  |  |  | 
CC(C)CCOC(=O)c1ccccc1 | inactive | inactive | inactive | inactive | inactive | inactive | inactive | inactive | inactive | inactive |  |  |  | 
CC(C)Nc1ccccc1 | inactive | inactive | inactive | inactive | inactive | inactive | inactive | inactive | inactive | inactive |  |  |  | 
OCC1CCC(CO)CC1 (centres undefined) | inactive | inactive | inactive | inactive | inactive | inactive | inactive | inactive | inactive | inactive |  |  |  | 
CCn1cc(C(=O)O)c(=O)c2cnc(N3CCCC3)nc21 | inactive | inactive | inactive | inactive | inactive | inactive |  |  |  |  | -0.176% [at 18.6 µM] | -0.162% [at 18.6 µM] | 0.0274% [at 18.6 µM] | -0.164% [at 18.6 µM]
OCC1(CO)COCOC1 | inactive | inactive | inactive | inactive | inactive |  | inactive | inactive | inactive | inactive |  |  |  | 
NCC1(Cc2noc(=O)[nH]2)CCCCC1 | inactive | inactive | inactive | inactive |  |  | inactive | inactive | inactive | inactive |  |  |  | 
CN(C)CC/C=C1/c2ccccc2COc2ccc(CC(=O)O)cc21 | inactive | inactive | inactive | inactive |  |  | inactive | inactive | inactive | inactive |  |  |  | 
CCCCOC(=O)[C@H](C)O | inactive | inactive | inactive | inactive |  |  | inactive | inactive | inactive | inactive |  |  |  | 
O=C(CN1CCNCC1)NC1CCCCC1 | inactive | inactive | inactive |  | inactive | inactive | inactive | inactive | inactive | inactive |  |  |  | 
CC1(C)[C@H]2CC[C@](C)(C2)[C@H]1O | inactive | inactive | inactive | inactive | inactive |  | inactive | inactive | inactive | inactive |  |  |  | 
C=C(C)c1cccc(C(C)(C)N=C=O)c1 | inactive | inactive | inactive | inactive | inactive |  | inactive | inactive | inactive | inactive |  |  |  | 
Cc1ncc([N+](=O)[O-])n1CC(C)O (centres undefined) | inactive | inactive | inactive |  | inactive | inactive | inactive | inactive | inactive | inactive |  |  |  | 
CCCCCC/C=C/C(=O)OC | inactive | inactive | inactive | inactive | inactive |  | inactive | inactive | inactive | inactive |  |  |  | 
CC(C)COC(=O)c1ccccc1 | inactive | inactive | inactive | inactive |  | inactive | inactive | inactive | inactive | inactive |  |  |  | 
O=C1CCCCO1 | inactive | inactive | inactive | inactive |  |  | inactive | inactive | inactive | inactive |  |  |  | 
CC/C(C)=N\O[Si](C)(O/N=C(\C)CC)O/N=C(\C)CC | inactive | inactive | inactive | inactive |  | inactive | inactive | inactive | inactive | inactive |  |  |  | 
C=CC(=O)CCCCC | inactive | inactive | inactive | inactive | inactive |  | inactive | inactive | inactive | inactive |  |  |  | 
NCCOCCN | inactive | inactive | inactive | inactive | inactive |  | inactive | inactive | inactive | inactive |  |  |  | 
C=CCCCCCCCC | inactive | inactive | inactive | inactive | inactive |  | inactive | inactive | inactive | inactive |  |  |  | 
O=C(O)CSCC(=O)NC1CCSC1=O (centres undefined) | inactive | inactive | inactive |  | inactive | inactive | inactive | inactive | inactive | inactive |  |  |  | 
C[Si]1(C)O[Si](C)(C)O[Si](C)(C)O[Si](C)(C)O[Si](C)(C)O1 | inactive | inactive | inactive |  | inactive | inactive | inactive | inactive | inactive | inactive |  |  |  | 

From PubChem BioAssay (Tox21)
